PubChem BioAssay AID1159580 (chemical genetic matrix, 2015)
In all, about 5,500 compounds went through this assay and about 2,000 (36%) were called active. Roughly 18% stayed inconclusive and do not appear here. Rule as the data show it: active = normalized growth mostly below about 0.91 (no sharp cut-off); inconclusive = no clear call, values can overlap the other calls; inactive = mostly above about 0.92. The list shows a part of the results.

Test: chemical genetic growth profiling, strain panel (AID 1159580);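 also: tested at 20 µM; growth read once vehicle control cultures reached saturation at 30 °C; 1 = growth at the plate median or of vehicle wells; lower values mean less growth of the strain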
Details: S. cerevisiae deletion strains, growth OD
[1] = locus YDL101C, strain DUN1, active compounds read low
[2] = locus YHR030C, strain SLT2, active compounds read low
[3] = locus YHR079C, strain IRE1, active compounds read low
[4] = locus YJL095W, strain BCK1, active compounds read low
[5] = locus YJR066W, strain TOR1, active compounds read low
[6] = locus YLR113W, strain HOG1, active compounds read low
[7] = locus YNL183C, strain NPR1, active compounds read low
[8] = locus YOR231W, strain MKK1, active compounds read low
[9] = locus YPL256C, strain CLN2, active compounds read low
[10] = locus YJL187C, strain SWE1, active compounds read low

Measured: normalized growth

N#C/C(=N/Nc1ccc(F)cc1)S(=O)(=O)c1ccc(Cl)cc1
inactive: locus YAR019C, strain CDC15, active compounds read low 0.976 | locus YBL105C, strain PKC1, active compounds read low 0.97 | locus YBR135W, strain CKS1, active compounds read low 0.965 | locus YBR136W, strain MEC1, active compounds read low 0.969 | locus YBR160W, strain CDC28, active compounds read low 0.965 | locus YDL017W, strain CDC7, active compounds read low 0.972 | locus YDL028C, strain MPS1, active compounds read low 0.971 | [1] 0.974 | locus YDL108W, strain KIN28, active compounds read low 0.957 | locus YDL132W, strain cdc53, active compounds read low 0.966 | locus YDL214C, strain PRR2, active compounds read low 0.94 | locus YDR052C, strain DBF4, active compounds read low 0.964 | locus YDR054C, strain cdc34, active compounds read low 0.976 | locus YDR226W, strain ADK1, active compounds read low 0.963 | locus YDR477W, strain SNF1, active compounds read low 0.961 | locus YER123W, strain YCK3, active compounds read low 0.922 | locus YER133W, strain GLC7, active compounds read low 0.968 | locus YFL009W, strain cdc4, active compounds read low 0.978 | locus YFL029C, strain CAK1, active compounds read low 0.973 | locus YFR003C, strain YPI1, active compounds read low 0.974 | locus YFR019W, strain FAB1, active compounds read low 0.912 | locus YFR028C, strain CDC14, active compounds read low 0.959 | locus YGR040W, strain KSS1, active compounds read low 0.94 | locus YGR052W, strain FMP48, active compounds read low 0.952 | locus YGR092W, strain DBF2, active compounds read low 0.912 | [2] 0.982 | [3] 0.993 | locus YHR082C, strain KSP1, active compounds read low 0.994 | locus YHR205W, strain SCH9, active compounds read low 0.907 | locus YIL147C, strain SLN1, active compounds read low 0.976 | [4] 0.926 | locus YJL128C, strain PBS2, active compounds read low 0.942 | locus YJL157C, strain FAR1, active compounds read low 0.953 | locus YJR016C, strain ILV3, active compounds read low 0.977 | locus YJR066W, strain TOR1 (second series), active compounds read low 0.924 | [5] 0.996 | locus YKL048C, strain ELM1, active compounds read low 0.932 | locus YKL067W, strain YNK1, active compounds read low 0.96 | locus YKL101W, strain HSL1, active compounds read low 0.93 | locus YKL193C, strain SDS22, active compounds read low 0.978 | locus YKL203C, strain TOR2, active compounds read low 0.99 | [6] 0.941 | locus YLR133W, strain CKI1, active compounds read low 0.942 | locus YLR403W, strain SFP1, active compounds read low 0.899 | locus YML070W, strain DAK1, active compounds read low 0.939 | locus YMR001C, strain CDC5, active compounds read low 0.975 | locus YMR205C, strain PFK2 (second series), active compounds read low 0.96 | locus YMR277W, strain FCP1, active compounds read low 0.979 | locus YNL006W, strain LST8, active compounds read low 0.989 | locus YNL020C, strain ARK1, active compounds read low 0.946 | locus YNL161W, strain CBK1, active compounds read low 0.966 | [7] 0.988 | locus YNL207W, strain RIO2, active compounds read low 0.969 | locus YNL222W, strain SSU72, active compounds read low 0.977 | locus YNL307C, strain MCK1 (second series), active compounds read low 0.912 | locus YOL078W, strain AVO1, active compounds read low 0.97 | locus YOL136C, strain PFK27, active compounds read low 0.905 | locus YOR061W, strain CKA2, active compounds read low 0.979 | locus YOR119C, strain RIO1, active compounds read low 0.998 | [8] 0.953 | locus YOR329C, strain SCD5, active compounds read low 0.975 | locus YPL031C, strain PHO85, active compounds read low 0.954 | locus YPL153C, strain RAD53, active compounds read low 0.956 | locus YPL204W, strain HRR25, active compounds read low 0.904 | locus YPL209C, strain IPL1, active compounds read low 0.975 | [9] 1.01 | locus YPR025C, strain CCL1, active compounds read low 0.974 | locus YPR106W, strain ISR1, active compounds read low 0.975 | locus YPR111W, strain DBF20, active compounds read low 0.969 | strain NNK1, active compounds read low 0.972 | strain TSCII, active compounds read low 0.966

CCOC(=O)CNc1ccc(F)cc1
inactive: locus YAL013W, strain DEP1, active compounds read low 0.995 | locus YBR229C, strain ROT2, active compounds read low 0.989 | [1] 1.02 | locus YDL134C, strain PPH21, active compounds read low 0.977 | locus YDR150W, strain NUM1, active compounds read low 1.02 | locus YEL061C, strain CIN8, active compounds read low 1.01 | locus YGR078C, strain PAC10, active compounds read low 0.991 | [2] 0.989 | locus YHR087W, strain rtc3, active compounds read low 1.01 | [10] 1 | locus YJR043C, strain POL32, active compounds read low 0.988 | locus YJR075W, strain HOC1, active compounds read low 0.99 | locus YLR039C, strain RIC1, active compounds read low 0.953 | locus YLR058C, strain SHM2 (second series), active compounds read low 0.983 | locus YLR085C, strain ARP6, active compounds read low 0.986 | locus YLR262C, strain YPT6, active compounds read low 0.975 | locus YML094W, strain GIM5, active compounds read low 1.04 | locus YMR219W, strain ESC1, active compounds read low 0.997 | locus YMR263W, strain SAP30, active compounds read low 0.983 | locus YNL128W, strain TEP1, active compounds read low 0.98 | locus YNL153C, strain GIM3, active compounds read low 1.01 | locus YNL298W, strain CLA4 (second series), active compounds read low 0.974 | locus YNL322C, strain KRE1, active compounds read low 0.999 | locus YNR030W, strain Alg12, active compounds read low 1.03 | locus YPL055C, strain LGE1, active compounds read low 1.02 | locus YPL241C, strain CIN2, active compounds read low 0.977 | locus YPR135W, strain CTF4, active compounds read low 0.965

O=C(NC(=O)c1ccccc1Cl)Nc1ccc(OC(F)(F)F)cc1
inactive: locus YAL021C, strain ccr4, active compounds read low 1.05 | locus YAL026C, strain drs2, active compounds read low 1.02 | locus YAL030W, strain snc1, active compounds read low 1.03 | locus YBL061C, strain skt5, active compounds read low 1.02 | locus YBR009C, strain hhf1, active compounds read low 0.999 | locus YBR023C, strain chs3, active compounds read low 1.04 | locus YBR171W, strain sec66, active compounds read low 1.05 | locus YBR231C, strain swc5, active compounds read low 1.06 | locus YBR279W, strain paf1, active compounds read low 1.01 | locus YCL011C, strain gbp2, active compounds read low 1.04 | locus YCL016C, strain dcc1, active compounds read low 1.04 | locus YCL061C, strain MRC1, active compounds read low 1.04 | locus YCL069W, strain vba3, active compounds read low 1.04 | locus YCR088W, strain abp1, active compounds read low 1.03 | locus YDL005C, strain med2, active compounds read low 1.05 | locus YDL040C, strain nat1, active compounds read low 1.03 | locus YDR001C, strain nth1, active compounds read low 1.02 | locus YDR069C, strain doa4, active compounds read low 1.06 | locus YDR137W, strain rgp1, active compounds read low 1.06 | locus YDR159W, strain sac3, active compounds read low 1.04 | locus YDR195W, strain ref2 1.11 | locus YDR297W, strain sur2, active compounds read low 1.03 | locus YDR334W, strain swr1, active compounds read low 1.04 | locus YDR335W, strain msn5, active compounds read low 1.04 | locus YDR392W, strain spt3, active compounds read low 1.01 | locus YEL003W, strain gim4, active compounds read low 1.03 | locus YEL037C, strain rad23, active compounds read low 1.03 | locus YEL061C, strain CIN8 (second series), active compounds read low 1.03 | locus YER015W, strain faa2, active compounds read low 1.02 | locus YER016W, strain bim1, active compounds read low 1.03 | locus YER111C, strain swi4, active compounds read low 1.04 | locus YER155C, strain BEM2 (second series), active compounds read low 1.07 | locus YFR010W, strain ubp6, active compounds read low 1.03 | locus YGL167C, strain pmr1, active compounds read low 1.03 | locus YGL173C, strain kem1, active compounds read low 1.05 | locus YGL227W, strain vid30, active compounds read low 1.03 | locus YGL240W, strain doc1, active compounds read low 1.04 | locus YGL253W, strain hxk2, active compounds read low 1.03 | locus YHR013C, strain ard1, active compounds read low 1.09 | locus YHR027C, strain rpn1, active compounds read low 1.04 | [2] 1.07 | [3] 1.07 | locus YHR142W, strain chs7, active compounds read low 1.01 | locus YJL092W, strain hpr5, active compounds read low 1.03 | locus YJL095W, strain BCK1 (second series), active compounds read low 1.02 | [4] 1.06 | locus YJL115W, strain asf1, active compounds read low 1.03 | locus YJL129C, strain trk1, active compounds read low 1.08 | locus YJL154C, strain vps35, active compounds read low 1.04 | locus YJL164C, strain tpk1, active compounds read low 1.02 | locus YJL166W, strain qcr8, active compounds read low 1.05 | [10] 1.03 | [5] 0.971 | locus YKL160W, strain elf1, active compounds read low 1.05 | locus YKR026C, strain gcn3, active compounds read low 1.04 | locus YKR091W, strain srl3, active compounds read low 1.03 | locus YLL001W, strain dnm1, active compounds read low 1.06 | locus YLL026W, active compounds read low 1.02 | locus YLL041C, strain sdh2, active compounds read low 1.03 | locus YLR027C, strain aat2, active compounds read low 1.04 | [6] 1.07 | locus YLR221C, strain rsa3, active compounds read low 1.05 | locus YLR258W, strain gsy2, active compounds read low 1.02 | locus YLR262C, strain YPT6 (second series), active compounds read low 1.06 | locus YLR320W, strain mms22, active compounds read low 1.06 | locus YLR342W, strain FKS1, active compounds read low 1.04 | locus YLR357W, strain rsc2, active compounds read low 1.07 | locus YLR370C, strain arc18, active compounds read low 1.04 | locus YLR384C, strain iki3, active compounds read low 1.03 | locus YML120C, strain ndi1, active compounds read low 1.03 | locus YMR058W, strain fet3, active compounds read low 1.03 | locus YMR125W, strain sto1, active compounds read low 1.06 | locus YMR129W, active compounds read low 1.03 | locus YMR205C, strain PFK2, active compounds read low 1.07 | locus YMR231W, strain pep5, active compounds read low 1.03 | locus YNL071W, strain lat1, active compounds read low 1.05 | [7] 0.985 | locus YNL209W, strain ssb2, active compounds read low 1.03 | locus YNL248C, strain rpa49, active compounds read low 1.07 | locus YNL322C, strain KRE1 (second series), active compounds read low 1.05 | locus YNR049C, strain mso1, active compounds read low 1.03 | locus YOR001W, strain rrp6, active compounds read low 1.01 | locus YOR070C, strain gyp1, active compounds read low 1.05 | locus YOR080W, strain dia2, active compounds read low 1.05 | locus YOR083W, strain WHI5, active compounds read low 1.05 | locus YOR106W, strain vam3, active compounds read low 1.07 | [8] 1.07 | locus YOR265W, strain rbl2, active compounds read low 1.03 | locus YOR270C, strain vph1, active compounds read low 1.1 | locus YOR290C, strain snf2, active compounds read low 1.07 | locus YPL051W, strain arl3, active compounds read low 1.07 | locus YPL078C, strain atp4, active compounds read low 1.06 | locus YPL106C, strain sse1, active compounds read low 1.02 | locus YPL240C, strain hsp82, active compounds read low 1.01 | [9] 1.11
